Source: PubChem BioAssay (NCI)
About 83,000 compounds went through this panel and 20% of them were active in at least one assay; those are over-represented in the sample as a whole.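 Compound tested at a single concentration for 48 hours in 96-well plates; a percent growth value below 10 was scored as active.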 Calls of active or inactive are those of the source.

system: HL-60(TB) leukemia; test: NCI-60 one-dose screen, 48 h (100 = growth as untreated, 0 = no growth, -100 = all killed); conditions: 10 µM unless noted

SMILES | growth
CCCCCN(CCCCC)CCC[C@@H](C)[C@H]1CC[C@H]2[C@@H]3[C@H](OCCCN)C[C@@H]4C[C@H](OCCCN)CC[C@]4(C)[C@H]3C[C@H](OCCCN)[C@]12C | -16.8% (active)
COc1cnc2c(c1)C(=O)c1c-2n(CCCNC(C)C)c(=O)c2cc(F)ccc12 | -38.7% (active)
CCOC(=O)C1(C)CCCC1N (stereo not given) | 98.5% (inactive)
Cc1ccc(Cc2cnc(NC(=O)CN3C(=O)/C(=C\c4ccccc4)SC3=S)s2)cc1 | 99.6% (inactive)
CCOC(=O)c1c(C)[nH]c(C(=O)CCC(=O)OC)c1C | 94.9% (inactive)
O=C1OCC2=C1C(c1cccc(C(F)(F)F)c1)c1cc3c(cc1N2CCO)CCC3 (stereo not given) | -25.2% (active)
COc1cc(N=Nc2cc(Cc3ccc(N(C)C)cc3)c(N)cc2N(C)C)c2ncccc2c1 | -55.5% (active)
O=c1[nH]cnc2nc[nH]c12 | 117% (inactive)
COc1ccccc1Cn1cc2c(c1-c1ccccc1)CCc1cnoc1-2 | 19.4% (inactive)
Cc1ccc(Cn2cc(COc3ccc4c5ccnc(C)c5n(CCCc5ccccc5)c4c3)nn2)cc1 | 77.6% (inactive)
COc1ccc(N=Nc2nccs2)c(O)c1 | -32.2% (active)
CC(CC(=O)c1ccccc1)c1ccccc1 (stereo not given) | 102% (inactive)
O=c1c2ccccc2c(Br)c(Br)c2ccccc12 | 70.9% (inactive)
COc1ccc(N(C)c2nc(Cl)nc3ccn(C)c23)cc1 | -35.3% (active)
COc1cc2nc3cc([N+](=O)[O-])ccc3c(NCCCNCCO)c2cc1OC | -25.3% (active)
